An excerpt weighted towards active compounds, which were near 3.6% of everything screened.
MazF activator: activators of E. coli MazEF toxin-antitoxin RNase, primary screen, biochemical, fluorescence, uHTS. Endoribonuclease toxin MazF (Escherichia coli (strain K12)), P0AE70. FAM/BHQ RNA-DNA oligo cleavage fluorescence, 5 h. activation, % at 20 µM. 0.32% of 350,000 active. AID 504720, 2011; in the data active means activation above about 50%
Target sequence (P0AE70 whole entry, looked up): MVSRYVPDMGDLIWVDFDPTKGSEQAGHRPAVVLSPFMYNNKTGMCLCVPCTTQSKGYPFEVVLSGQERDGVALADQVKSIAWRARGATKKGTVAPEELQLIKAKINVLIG
Anthrax LF prot: Bacillus anthracis LF protease inhibitors, primary screen, biochemical, multiplex microsphere, MLPCN library; Lethal factor (Bacillus anthracis), P15917; multiplex microsphere protease cleavage assay; inhibition, % at 10 µM; 0.12% of 360,000 active
BoNT F protease: BoNT/F light chain protease inhibitors, primary screen, biochemical, flow cytometry, MLPCN library | Botulinum neurotoxin type F light chain protease (Clostridium botulinum) | Multiplex microsphere protease cleavage assay | inhibition, % at 10 µM | 0.22% of 360,000 active; in the data active means inhibition above about 35%, passing the limit was not always enough; inconclusive means no clear call, values can overlap the other calls
BoNT A protease: BoNT/A light chain protease inhibitors, primary screen, biochemical, flow cytometry, MLPCN library. AID 588499, 2011. 0.17% of 360,000 active. inhibition, % at 10 µM. Botulinum neurotoxin type A light chain protease (Clostridium botulinum A str. ATCC 3502). multiplex microsphere protease substrate cleavage
Bead autofluor: flagged as autofluorescent in microsphere protease counterscreen. compound autofluorescence counterscreen, microsphere flow cytometry; active compounds read high. fluorescence intensity (concentration not given with the values). 3.1% of 360,000 active. AID 624483; in the data active means fluorescence intensity above about 16000; inconclusive means no clear call, values can overlap the other calls
Each line names hits and unclear results; the compound was inactive in the other large screens. Unless noted, no stated cut-off is given here; in the data, active means inhibition above about 30%; inconclusive means no clear call, values can overlap the other calls; inactive means below that.

CCOc1ccc(N2C(=O)CC(Sc3ccccc3C(=O)O)C2=O)c([N+](=O)[O-])c1 (stereo not given)	none
CC(C)N(C(=O)[C@H]1C[C@H](CC(=O)NCCc2ccccn2)C(=O)N2CCc3c([nH]c4cc(CCC(=O)N(C)C)ccc34)[C@]12C)C(C)C	none
Nc1nc(N)nc(-c2ccccc2)n1	none
COc1ccc(OC)c(-c2cc(C(=O)Nc3c(C)nn(Cc4ccccc4Cl)c3C)no2)c1	none
CCOC(=O)c1cccc(NC(=O)CSc2nnnn2C)c1	none
Cc1onc(-c2ccccc2)c1C(=O)Nc1nnc(CC(C)(C)C)s1	none
O=C(c1cc(-c2ccc(Cl)cc2)on1)N1CCOCC1	Bead autofluor 21336
COc1cc(NS(=O)(=O)c2ccc(NC(=O)c3ccc(C)o3)cc2)nc(OC)n1	BoNT A protease inconclusive, Bead autofluor 16150
COc1ccc(CC(O)COS(N)(=O)=O)cc1 (stereo not given)	none
CCOC(=O)c1c(C)nc2c(c1-c1cc(OC)c(OC)c(OC)c1)C(=O)c1ccccc1-2	BoNT A protease inconclusive, Bead autofluor 19026
O=c1c2ccccc2sn1-c1cc(S(=O)(=O)N2CCOCC2)ccc1N1CCOCC1	BoNT A protease 82.9
CC(C)(C)OC(=O)[C@H](Cc1ccccc1)NC(=O)c1ncn2c1c(=O)[nH]c1ccc(Br)cc12	none
COc1ccc(CCC(=O)N2CCN(C3CCCCC3)CC2)cc1	Bead autofluor 20796
CC1CCCCN1C(=O)/C(=C\c1ccccc1)c1ccccc1 (stereo not given)	Bead autofluor 21700
Cc1ccc(CNCC(O)(c2ccccc2)c2ccc(F)cc2)cc1 (stereo not given)	none
C=CCSc1nnc(-c2ccc(Cl)cc2Cl)o1	Bead autofluor 17125
COc1ccccc1NC(=O)CSc1nc2nc(C)cc(C)c2c(=O)[nH]1	MazF activator 51
O=C(Nc1ccc2nc(-c3ccco3)c(-c3ccco3)nc2c1)N1CCN(c2ccccn2)CC1	BoNT A protease 41
COc1cccc(C(=O)Nc2ccc3c(c2)C(=O)N(CCC(=O)O)C3=O)c1	BoNT A protease inconclusive, Bead autofluor 20871
CCc1nc(NCC2CC2)c2nnn(Cc3ccccc3)c2n1	none
c1ccc2c(c1)oc1c(-c3cccc4nccn34)cccc12	none (no result: MazF activator)
Cc1nn(C)c(Cl)c1NC(=O)OCc1ccc(F)cc1	none
CC(=O)Nc1cc(C(N)=O)c(Cl)cc1Cl	BoNT A protease inconclusive, Bead autofluor inconclusive
Cn1nnnc1SCC(=O)Nc1ccccn1	BoNT A protease inconclusive, Bead autofluor 22271
Cc1ccc(C)c(NC(=O)c2nnn(Cc3ccccc3C)c2N)c1	Bead autofluor 23851
O=C(NCC1CCCO1)c1cn(Cc2ccccc2Cl)nc1-c1ccccc1 (stereo not given)	none
O=c1cc(CSc2nnc(-c3ccco3)o2)c2ccccc2[nH]1	BoNT A protease inconclusive, Bead autofluor 22171
CCOC(=O)c1c(NC(=O)COC(=O)c2ccc(Cl)nc2)sc(C)c1C	none
CC1(C(=O)Nc2nccs2)Cc2ccccc2C(=O)O1 (stereo not given)	none
Cc1ccc(C(C)NC(=O)c2ccco2)cc1C (stereo not given)	Bead autofluor 21456
Oc1ccccc1C1N=C(c2ccccc2)NC(c2ccccc2)=N1	Bead autofluor 22671
COC(=O)c1scc(C)c1N/N=C(\C)c1cc(F)c(Cl)cc1F	Bead autofluor 16330
Cc1c(C(C)(C)C)c(C=S)n2ccccc12	BoNT A protease inconclusive, Bead autofluor 21631
CS(=O)(=O)N(Cc1ccccc1)c1ccc(C(=O)NCc2cccnc2)cc1	none
Cc1cc(Cl)c(S(=O)(=O)NC(C(=O)O)C(C)C)cc1OCC(=O)NC1CCCCC1 (stereo not given)	BoNT A protease inconclusive, Bead autofluor 20262
C=CCNC(=O)c1cccc(Br)c1	Bead autofluor 23849
COCCCNC(=O)c1cccn2c(=O)c3cc4ccccc4cc3nc12	BoNT A protease inconclusive, Bead autofluor 24282
CCCCn1c(O)c(C(CC)=Nc2ccc3c(c2)CCC3)c(=O)[nH]c1=O	Bead autofluor 16607
CCCCNC(=O)c1ccc(CS(=O)(=O)c2ccccc2OC)o1	none
Cc1nc2ccc([N+](=O)[O-])cc2nc1C	none
Cc1nn(CC(=O)NCCc2ccc(Cl)cc2)c(=O)c2cccn12	none
COc1ccc(S(=O)(=O)N2CCC3(CC2)OCCN3S(=O)(=O)c2cccs2)cc1OC	Bead autofluor 20013
N#CC1=C(N)Oc2n[nH]c(-c3ccccc3)c2C1c1cccnc1 (stereo not given)	none
O=C(CSc1nc2ccccc2n1CC(=O)N1CCCC1)Nc1nccs1	Bead autofluor 23314
Cc1cccc(NC(=O)COc2ccc3c(c2)CCC3)n1	none
COc1cccc(NC(=O)CSc2nnc(Cc3cccs3)n2-c2ccc(C)cc2)c1	BoNT A protease inconclusive
CSCC[C@H](NC(=O)C1CCCC1)c1nc2ccccc2[nH]1	none
Cc1nnc(SCCC(=O)Nc2nc(-c3ccccc3)ns2)s1	Bead autofluor 16875
COc1ccc(-n2c(COc3ccc(Cl)cc3)nnc2SCc2ccc(C#N)cc2)cc1	none
CCC(C)(C(=O)NC1CCCC1)N(Cc1ccco1)C(=O)Cc1cccs1 (stereo not given)	none
O=C(C1CC(c2ccc(F)cc2)=NO1)N1CCCCC1 (stereo not given)	Bead autofluor 22237
CC(=O)NC1(C(F)(F)F)NC(=O)N(C2CCCCC2)C1=O (stereo not given)	Bead autofluor 22952
CC(=O)c1cccc(-c2cnc3c(NC=O)cc(-c4ccc(F)cc4)cn23)c1	none (no result: MazF activator)
N=c1n(CC(=O)c2ccc([N+](=O)[O-])cc2)c2ccccc2n1Cc1ccccc1	MazF activator 329
O=C(Cn1c(=O)c2c(ncn2Cc2ccccc2)n(Cc2ccccc2)c1=O)NC1CC1	Bead autofluor 19673
Fc1cnc(N2CCc3ccccc32)nc1N1CCc2ccccc21	Bead autofluor 16473
Nc1nc(-c2ccc(Cl)cc2)c(S(=O)(=O)c2ccccc2)s1	none
Cc1cc(N2CCOCC2)nc2ccc(NC(=O)CCC(=O)N3CCCCC3)cc12	Bead autofluor 23643
